Screening results deposited in PubChem by National Center for Advancing Translational Sciences (NCATS).
HT1080NT lethal = kills 2HG-producing HT-1080-NT fibrosarcoma cells; 360,000 tested, 1.6% active; Potency, µM (titrated, usually from 46.1 µM), for the others: at the highest dose activity, negative = less viability, hits mostly cytotoxic; HT-1080-NT fibrosarcoma viability, CellTiter-Glo ATP luminescence, 48 h; AID 686970;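 note: NT is the 2HG producing partner of a matched IDH1 knockdown line; 0% = DMSO-treated cells and -100% = media-only wells without cells; nearly all actives have a fitted effect of over 55% in size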
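HT-1080-NT; 750 cells/well; 5% FBS RPMI; 48 h compound, 37 degrees C; CellTiter-Glo luminescence; curve fitting and curve-class assignment.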
DT40 TDP1 no CPT = qHTS for Inhibitors of human tyrosyl-DNA phosphodiesterase 1 (TDP1): qHTS in cells in absence of CPT; 420,000 tested, 15% active; Potency, µM (series often up to 46.2 µM), inactives show at the highest dose activity change, negative = growth inhibition, usual class: inhibitors; AID 686978, 2013; DT40 Tdp1-/- hTDP1 cells, no CPT, ATP luminescence, 48 h; note: nearly all actives have a fitted effect of over 55% in size
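A cellular qHTS used chicken DT40 cells lacking endogenous Tdp1 but carrying stably transfected human TDP1. Compounds were applied without camptothecin, and cell growth kinetics were judged by ATP-dependent luminescence after ≥48 hr.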
KB-V1 cytotox = kills drug-selected multidrug resistant KB-V1 cells. KB-V1 MDR cells viability, CellTiter-Glo, 72 h. Potency, µM (highest dose often 46.1 µM), usual class: cytotoxic. 400,000 tested, 3.4% active; note: nearly all actives have a fitted effect of over 60% in size
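KB-V1 MDR subline cells in DMEM (phenol-red free, 10% FBS) exposed to compounds in qHTS concentration series for 72 h at 37 degrees C. Viability read by CellTiter-Glo luminescence; concentration-effect curves fitted after normalization and correction.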
HT1080 IDH1KD tx = kills HT-1080 cells with IDH1 knockdown | HT-1080 IDH1 knockdown viability, ATP luminescence, 48 h | Potency, µM (highest dose often 46.1 µM), without a hit: at the highest dose activity, negative = toxicity, most hits filed as cytotoxic | 360,000 tested, 2% active;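 note: 0% = DMSO wells and -100% = cell-free medium wells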
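CellTiter-Glo luminescence after 48 h compound exposure at 37 degrees C of IDH1-knockdown HT-1080 cells in 5% FBS RPMI. %Activity scaled between DMSO wells and cell-free media wells, with curves fitted and assigned curve classes.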
TDP1 cell CPT = DT40-hTDP1 cell growth loss with CPT. chicken DT40 Tdp1-/-;hTDP1 cells + 20 nM CPT, ATP luminescence, 48 h. Potency, µM (doses to about 46.2 µM), inactives show top-dose activity change, negative = growth inhibition, hits mostly inhibitors. 420,000 tested, 12% active. AID 686979; note: nearly all actives have a fitted effect of over 55% in size
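Chicken DT40 Tdp1-/- cells stably complemented with human TDP1 were seeded at 400 cells/well in medium containing 20 nM camptothecin, exposed to pin-transferred compounds, and grown at 37 °C for at least 48 hr. Viability was read as ATP luminescence.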
KB-3-1 cytotox = KB-3-1 parental cell cytotoxicity; KB-3-1 viability, CellTiter-Glo ATP luminescence, 72 h; Potency, µM (top dose mostly 46.1 µM), usual class: cytotoxic; 400,000 tested, 1.4% active; AID 1347075; note: nearly all actives have a fitted effect of over 60% in size
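Parental KB-3-1 viability, qHTS format: 72 h compound exposure, 37 °C; CellTiter-Glo; media-only wells and DMSO plates as controls; concentration-effect fits on corrected data.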
An asterisk follows results filed as active; i = inactive; ? = inconclusive; / = no result given; [ ] = remark or other dose. Shown are actives, neighbours in structure and some others; about 19% of the full set was active somewhere. Calls come from the whole dose curve; as a rule, active = well fitted curve in the direction sought with a large enough effect; inconclusive = small, poorly fitted or top-dose-only effect, or another doubt; inactive = no such curve, though single readings can be large; an effect the other way counts as inactive or inconclusive. Unless noted, % is set by controls: 0 for no effect and ±100 for the full control effect; potency is the fitted concentration of half-maximal effect.

SMILES	HT1080NT lethal	DT40 TDP1 no CPT	KB-V1 cytotox	HT1080 IDH1KD tx	TDP1 cell CPT	KB-3-1 cytotox
O=C(Nc1ccccc1)N1CC[C@@]2(CCCN(C(=O)c3ccco3)C2)C1	/	-13.5%	/	/	2.1%	/
CCc1ccc2[nH]c(=O)c(CN(Cc3ccccc3)C(=O)Nc3ccccc3OC)cc2c1	?	?	?	?	?	i
Oc1[nH]c(=S)sc1C=C1N=c2ccccc2=N1	-7.4%	-24.8%	i	4.1%	-2.4%	i
COc1cc(C(O)c2nc(-c3ccc(F)c(Cl)c3)cs2)ccc1F (configuration not stated)	?	?	i	?	?	i
O=C(OCc1cn([C@H]2C[C@H](c3ccc(Cl)cc3)N(C(=O)c3cccs3)C[C@@H]2O)nn1)c1ccccc1	13.5%	6.5%	i	13.8%	2.4%	i
COc1ccc(CNC(=O)CCn2ccc3cc(S(=O)(=O)N4CCCC4)ccc32)cc1	2.0%	0.2%	i	-12.3%	-10.1%	i
Cc1cc(C)c(S(=O)(=O)N2CCN(C(=O)c3c(C)nn(-c4ccccc4)c3Cl)CC2)c(C)c1	-5.1%	?	5.17µM*	-0.8%	?	?
CCC(C)n1c(SCc2ccc(C(C)(C)C)cc2)nc2ccsc2c1=O (configuration not stated)	/	13µM*	/	/	13µM*	/
O=C(NCc1ccco1)c1ccc2c(c1)N(Cc1ccccc1)CCS2	0.0%	-11.9%	?	-5.4%	-14.5%	i
CN(c1ccccc1)S(=O)(=O)c1cccc(NC(=O)Cc2n[nH]c(=O)c3ccccc23)c1	-0.9%	11.6µM*	i	-2.4%	13µM*	i
Cc1ccc(NC(=O)NC(=O)COc2ccccc2C(N)=O)c(C)c1	9.7%	21.7%	i	4.9%	9.1%	i
Cc1cccc(C(=O)NCC(=O)N2CC=C(c3ccccc3)CC2)c1	-15.2%	?	i	?	?	?
Brc1ccc2c(c1)OCCOCCOc1cc(Br)ccc1OCCOCCOCCO2	?	2.91µM*	2.31µM*	18.4µM*	5.17µM*	?
COc1ccc(-c2nc3ccccc3n2Cc2ccc(C(C)C)cc2)cc1	/	/	?	/	/	i
Cc1ccc(C2(c3ccccc3)NC(=O)N(CC(=O)NC3(C#N)CCCC3)C2=O)cc1C (configuration not stated)	-2.4%	-5.3%	i	-7.2%	-9.5%	i
CCOc1ccc(-n2c(C)cc(/C=N\NC(=O)CC(=O)NC3CCCCC3)c2C)cc1	-25.6%	13µM*	i	-26.9%	18.4µM*	i
COc1ccc(-c2[nH]ncc2/C=N\NC(=O)c2cccs2)cc1OC	-6.5%	0.2%	i	-1.3%	-0.5%	i
CCCCC[C@@H](C)N1C[C@H](COCc2ccccc2)Oc2cc(N3CCC[C@@H]3CO)ccc2S1(=O)=O	?	18.4µM*	i	?	?	i
COc1cc(/C=N/NC(=O)c2cc(-c3c(C)nn(-c4ccccc4)c3C)n[nH]2)ccc1O	-8.9%	?	i	-13.9%	23.1µM*	i
Cc1noc(/C=C/N(C)C)c1S(=O)(=O)N1CCCC(C(=O)NCCC2=CCCCC2)C1 (configuration not stated)	-3.7%	16.4µM*	i	-0.8%	20.6µM*	i
c1ccc2sc(-n3cc(C4CCCCC4)nn3)nc2c1	18.3%	?	?	-15.8%	?	?
O=C(Nc1ccc(N2CCOCC2)cc1)c1cc(-c2ccncc2)nc2ccccc12	-7.4%	?	?	-5.6%	20.6µM*	i
N#CCNC(=O)c1nn2c(C(F)(F)F)cc(-c3ccccc3)nc2c1Br	6.9%	18.1%	i	12.0%	-0.1%	i
CC1CCCCN1C(=O)CN1CCC(c2nc3ccc(Cl)cc3[nH]2)CC1 (configuration not stated)	-18.5%	23.1µM*	i	-9.6%	?	i
COC(=O)c1ccc2c(=O)[nH]c(CCl)nc2c1	-1.5%	14.6µM*	i	?	11.6µM*	i
SMILES	HT1080NT lethal	DT40 TDP1 no CPT	KB-V1 cytotox	HT1080 IDH1KD tx	TDP1 cell CPT	KB-3-1 cytotox
Cc1ccc(C(=O)C2Oc3ccccc3C3CC(c4ccc(C)cc4)=NN23)cc1 (configuration not stated)	7.8%	?	20.6µM*	9.3%	?	i
O=C(Cn1cnc2cc([N+](=O)[O-])ccc2c1=O)Nc1ccc(N2CCOCC2)cc1	-7.5%	-17.5%	i	1.7%	-7.2%	i
COc1ccc(OC(F)(F)F)cc1CC1(C)C(=O)Nc2cccc(Cl)c21 (configuration not stated)	?	14.6µM*	i	0.0%	?	i
COc1ccc(OC)c(C(=O)CSc2nccc(-c3ccc(Br)cc3)n2)c1	?	29.1µM*	?	-27.1%	?	i
O=C(COc1ccccc1Br)NC1CCCC1	-13.6%	?	16.4µM*	-9.4%	?	?
COc1ccccc1CNC(=O)CSc1ncc2c(n1)-c1ccccc1N(Cc1ccc(C)cc1)S2(=O)=O	/	11.6µM*	i	/	?	i
Cc1cccc2c1-c1sc(C(=O)N3CCN(c4ccc(F)cc4)CC3)cc1CO2	/	3.1%	i	/	3.0%	i
CCc1ccccc1N1CC(c2nc3ccccc3n2CCOc2ccc(Cl)c(C)c2)CC1=O (configuration not stated)	/	20.6µM*	i	/	10.3µM*	?
Cc1ccc(-c2c[n+](CC(=O)Nc3nc(-c4ccccc4)cs3)c3n2CCC3)cc1	?	18.4µM*	i	23.1µM*	14.6µM*	i
O=C1NC[C@@H](CCCCN2CCN(Cc3ccccc3)C(=O)C2=O)N(CCC2CCCCC2)C1=O	12.6%	-17.8%	?	1.3%	0.2%	i
O=C(NCc1nnc(SCC(=O)N2CCCC2)o1)c1cccc(C(F)(F)F)c1	2.2%	-18.7%	i	4.2%	-1.7%	i
CCCS(=O)(=O)N1CCCC(c2nc(-c3ccc(OC)cc3)no2)C1 (configuration not stated)	4.6%	-20.7%	13µM*	6.2%	-27.3%	i
